Assay results from PubChem BioAssay.
Activity calls are given as the source filed them.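 How the source made its calls: active means viability at or below 10% of carrier control in both of two separate runs; inconclusive means viability at or below 10% in only one of the two runs; inactive means the rest.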

Experiment: reduced viability of SK-BR-3 breast cancer cells – cell-based, 24 h, human, pilot screen (AID 572);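 further: compound exposure lasted between 18 and 24 h rather than exactly 24 h; 100% = carrier-treated control wells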
Settings: SK-BR-3 viability, CellTiter-Glo luminescence, at 10 µM, hits give low values

**Q.** Which viability does the source give for COC(=O)Cc1c(C)nc2nc[nH]n2c1=O here?
**A.** 88% (inactive)

**Q.** Which viability does the source give for CCOCCCn1c(=NC(C)=O)c(C(=O)OCC)cc2c(=O)n3ccccc3nc21 here?
**A.** 82% (inactive)

**Q.** With Cc1ccc(N2CCN(c3ccc(C)cc3)C(CC(=O)O)C2=O)cc1 (stereo not drawn) as the molecule, how does the viability read?
**A.** 92% (inactive)

**Q.** Which viability does the source give for C[C@@H]1C[C@H]2[C@@H]3C[C@H](F)C4=CC(=O)C=C[C@]4(C)[C@@]3(F)[C@@H](O)C[C@]2(C)[C@@]1(O)C(=O)COC(=O)C(C)(C)C here?
**A.** 103% (inactive)

**Q.** Which viability does the source give for CC(C)N(C(=O)N1CCC(c2nc(-c3ccncc3)no2)CC1)C(C)C here?
**A.** 79% (inactive)

**Q.** For CCOc1cc2[nH]c(=O)n(CCCCC(=O)NCc3ccco3)c(=O)c2cc1OCC, which viability is on record?
**A.** 88% (inactive)

**Q.** With Cc1ccc(C2C(C(=O)c3sc(C)nc3C)=C(O)C(=O)N2CCN(C)C)o1 (stereo not drawn) as the molecule, how does the viability read?
**A.** 93% (inactive)

**Q.** For COc1cc(C(=O)N2CCCC(c3nc(-c4cccs4)no3)C2)cc(OC)c1OC (stereo not drawn), which viability is on record?
**A.** 90.5% (inactive)

**Q.** Which viability does the source give for CC1Oc2ccccc2N(CC(=O)NCc2cccs2)C1=O (stereo not drawn) here?
**A.** 77% (inactive)

**Q.** Which viability does the source give for Cn1c(=O)c2c(nc(CN3CCCCC3)n2CCCc2ccccc2)n(C)c1=O here?
**A.** 122% (inactive)

**Q.** Which viability does the source give for O=C(O)CC1Sc2nc3ccccc3n2C1=O (stereo not drawn) here?
**A.** 105% (inactive)

**Q.** Which viability does the source give for CCN(CC)S(=O)(=O)c1ccc(F)c(C(=O)NCCC(C)C)c1 here?
**A.** 82% (inactive)

**Q.** Which viability does the source give for CCOC(=O)n1c(=O)oc2cc(S(=O)(=O)N3CCCCC3)ccc21 here?
**A.** 97% (inactive)

**Q.** For COC(=O)CCN(C(=O)c1ccc2c(c1)OCO2)c1ccccn1, which viability is on record?
**A.** 96% (inactive)

**Q.** With CC(C)NC(=O)c1ccccc1NC(=O)CCS(=O)(=O)Cc1ccccc1 as the molecule, how does the viability read?
**A.** 116% (inactive)

**Q.** Which viability does the source give for COc1cc(C2Oc3cc(C4Oc5cc(O)cc(O)c5C(=O)C4O)ccc3OC2CO)ccc1O (stereo not drawn) here?
**A.** 106% (inactive)

**Q.** For CCOc1ccccc1N1CC(O)=C(c2nc3ccccc3s2)C1=N, which viability is on record?
**A.** 97% (inactive)

**Q.** Which viability does the source give for CCOC(=O)N1CCC(NC(=O)Cc2ccc(-n3c(=O)[nH]c4ccccc4c3=O)cc2)CC1 here?
**A.** 103% (inactive)

**Q.** Which viability does the source give for O=C(CSc1nc(-c2ccco2)cc(C(F)(F)F)n1)N1CCCc2ccccc21 here?
**A.** 109% (inactive)

**Q.** With Cc1cccc(NC(=O)C2CCCN(C(=O)Nc3ccccc3)C2)c1C (stereo not drawn) as the molecule, how does the viability read?
**A.** 88% (inactive)

**Q.** Which viability does the source give for COc1ccc(C(=O)CSc2nnc(-c3ccc(C)cc3)o2)cc1 here?
**A.** 97% (inactive)

**Q.** Which viability does the source give for O=C(NCc1nc2ccccc2[nH]1)c1ccc(Cl)c(S(=O)(=O)N2CCCC2)c1 here?
**A.** 99% (inactive)

**Q.** Which viability does the source give for Cc1nc2scc(-c3ccco3)c2c(=O)n1/N=C/N(C)C here?
**A.** 87% (inactive)
